Compounds without any hit were thinned out: in the full panel of roughly 83,000, 20% have a hit.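 Cell lines were cultured in 96-well plates, exposed to a single compound concentration, and assessed for percent growth 48 hours later.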 Unmarked numbers belong to inactive results. Activity calls are given as the source filed them. Rule for the calls: active = growth percent below 10; inactive = the rest.
How the values were obtained:
Test in all cases: NCI-60 one-dose screen, 48 h (100 = growth as untreated, 0 = no growth, -100 = all killed)
BT-549 breast = conditions: 10 µM unless noted
MDA-MB-435 melanoma = conditions: 10 µM unless noted
SW-620 colon = conditions: 10 µM unless noted
MCF7 breast = conditions: 10 µM
HCT-116 colon = conditions: 10 µM unless noted
HCC-2998 colon = conditions: 10 µM unless noted
KM12 colon = conditions: 10 µM unless noted

SMILES	growth (BT-549 breast) [%]	growth (MDA-MB-435 melanoma)	growth (SW-620 colon)	growth (MCF7 breast)	growth (HCT-116 colon)	growth (HCC-2998 colon)	growth (KM12 colon)
Clc1ccc(Nc2nnc(-c3ccc4c(c3)OCO4)o2)cc1	116	99.9%	102%	93.4%	96.7%	98.6%	99.5%
Cc1nc(Nc2cn[nH]c2C(=O)Nc2ccc(CN3CCN(C)CC3)cc2)c2ccsc2n1	88.5	87.1%	114%	59.9%	52.4%	95.3%	27.4%
Cc1cccc2c(=O)c3c(sc12)c(NCCCNCCO)nc1ccccc13	73	29.5%	-51.6% (active)	-61% (active)	-30.3% (active)	12.7%	33.6%
CCOC(=O)c1cc2c(n1Cc1cc(OC)c(OC)c(OC)c1)-c1oncc1CCC2	31.9	-53.9% (active)	21.5%	7.45% (active)	8.98% (active)	17.2%	28.4%
COc1cc2c(cc1OC)C(=O)C(CC1CCN(C(=O)Nc3ccc(C)cc3)CC1)C2 (stereo not given)	96.6	97.7%	94.6%	90.4%	97.4%	116%	94.3%
Brc1ccc(Oc2ccc(Nc3ncnc4onc(-c5ccccc5)c34)cc2)cc1	102	99.9%	100%	86.1%	97.5%	95.5%	99.6%
Cc1ccc(Cn2c(N3CCC(C(=O)NCc4cccs4)CC3)nc3ccccc32)cc1	75	90%	93.6%	95.2%	58.1%	90.1%	54.8%
CCN1C(=O)N(c2ccccc2)C2Nn3c(s/c(=C4\C(=O)N(C(C)C)c5ccccc54)c3=O)=NC21 (stereo not given)	107	99.7%	98.7%	98.8%	105%	112%	105%
COc1ccc(C2NCCc3c2[nH]c2ccccc32)cc1CN1CCN(c2ccc(F)cc2)CC1 (stereo not given)	69.7	38.2%	29.6%	33.9%	41.6%	17.9%	40.4%
CCOc1ccc2c(c1)CN(Cc1ccc(Cl)cc1)CO2	112	64.7%	69.6%	59.4%	38.7%	86.4%	57.7%
COc1cc(/C=C2\CN(C)C/C(=C\c3cc(CN4CCCC4)c(O)c(OC)c3)C2=O)cc(CN2CCCC2)c1O	94.1	67.6%	54.5%	26.3%	40.4%	96%	48.3%
O=C(NCc1ccco1)C1CN(c2ccc(Cl)cc2)N(c2ccc(Cl)cc2)C1=O (stereo not given)	51.9	-32.5% (active)	28.6%	14.2%	21.9%	76.1%	22.3%
COc1ccccc1CNC(=O)C1c2ccccc2C(=O)N(CC(C)C)C1c1cccs1 (stereo not given)	78.9	71%	78.6%	66.4%	59.9%	48.3%	32.7%
COc1ccc(/C=C2\N=C(c3ccccc3)N(c3ccc(-c4nc5ccc(C)cc5s4)cc3)C2=O)cc1	92.8	86.9%	101%	77.1%	85.9%	96%	72.1%
COc1cc2nc(NC3CCCC3)nc(NC3CCN(C(C)C)CC3)c2cc1OC	76.7	-34.3% (active)	59.2%	39.8%	66.5%	29.6%	79.2%
CCC1=C[C@@H]2CN(C1)Cc1c([nH]c3ccccc13)[C@@](C(=O)OC)(c1cc3c(cc1OC)N(C)[C@H]1[C@@](O)(C(=O)OC)[C@H](OC(C)=O)[C@]4(CC)[C@@H]5C[C@@H]5CN5CC[C@]31[C@@H]54)C2	12.8	-57.7% (active)	26.1%	3.46% (active)	6.72% (active)	-13.1% (active)	5.74% (active)
O=C1OC(c2ccccc2)(c2ccccc2)c2ccsc21	104	108%	97.4%	104%	103%	127%	99.1%
CCC1=C[C@]2(C3CC(=O)N(c4ccccc4)C3=O)CC(C(C)(C)C)C[C@@H]2[C@@H]2C(=O)N(c3ccccc3)C(=O)[C@H]12 (stereo not given in full)	86.5	85.9%	88.4%	80.7%	68.1%	103%	85.9%
CS(=O)(=O)Nc1ccc(C(=O)NC(C(=O)NO)c2ccc(-c3cccc(F)c3)cc2)cc1 (stereo not given)	94.1	54.5%	51.2%	66.7%	39.1%	62.6%	58.2%
COc1ccc(C)c2sc(N(Cc3cccnc3)C(=O)c3ccc(C#N)cc3)nc12	21.7	10.1%	10.8%	3.83% (active)	13.2%	10.9%	18.2%
CCCCC1CCc2cccc3c(SCC(=O)N(C)c4ccc(Cl)cc4)cc[n+]1c23 (stereo not given)	115	103%	106%	99.1%	102%	114%	108%
CCCCC1COc2cccc3c2N1C=C/C3=C\C(=O)N(C)c1ccccc1 (stereo not given)	50.8	69%	73.4%	66.7%	36.1%	71.1%	65.2%
CCCCCCC(O)(c1ccc(F)cc1)C(CN1CCOCC1)c1ccccc1 (stereo not given)	61.9	35.8%	26.3%	20.4%	18.5%	23.3%	29%
COc1cc(NC(=O)CCSc2nc3ccccc3c(=O)n2Cc2ccccc2)cc(OC)c1OC	86	89.9%	93.6%	84.1%	83.7%	99.6%	87.1%
COc1ccc(C(=O)Nc2ccc3nc(N4CCCCC4)cc(C)c3c2)cc1OC	90.6	88.2%	23.7%	80.2%	64.2%	66.5%	23.7%
